NIH3T3 tox = kills NIH 3T3 cells; actives 4.3% (n = 94,000); NIH 3T3 viability, CellTiter-Glo ATP luminescence, 48-72 h; Potency, µM (titrated, usually from 96.7 µM), without a hit: top-dose activity change, negative = cytotoxicity, usual class: inhibitors; AID 1345082; note: nearly all actives have a fitted effect of over 55% in size
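Viability of NIH 3T3 cells after 48 or 72 hr compound treatment at 37 °C was assessed by CellTiter-Glo, with luminescence imaged following a 10 min room-temperature step.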
Luciferase inh = blocks purified firefly luciferase enzyme activity; P08659; purified P. pyralis luciferase, luminescence, biochemical; Potency, µM (doses to about 115 µM), usual class: inhibitors; actives 2.5% (n = 76,000); AID 1347043; note: nearly all actives have a fitted effect of over 65% in size
Target sequence (P08659 whole entry, looked up): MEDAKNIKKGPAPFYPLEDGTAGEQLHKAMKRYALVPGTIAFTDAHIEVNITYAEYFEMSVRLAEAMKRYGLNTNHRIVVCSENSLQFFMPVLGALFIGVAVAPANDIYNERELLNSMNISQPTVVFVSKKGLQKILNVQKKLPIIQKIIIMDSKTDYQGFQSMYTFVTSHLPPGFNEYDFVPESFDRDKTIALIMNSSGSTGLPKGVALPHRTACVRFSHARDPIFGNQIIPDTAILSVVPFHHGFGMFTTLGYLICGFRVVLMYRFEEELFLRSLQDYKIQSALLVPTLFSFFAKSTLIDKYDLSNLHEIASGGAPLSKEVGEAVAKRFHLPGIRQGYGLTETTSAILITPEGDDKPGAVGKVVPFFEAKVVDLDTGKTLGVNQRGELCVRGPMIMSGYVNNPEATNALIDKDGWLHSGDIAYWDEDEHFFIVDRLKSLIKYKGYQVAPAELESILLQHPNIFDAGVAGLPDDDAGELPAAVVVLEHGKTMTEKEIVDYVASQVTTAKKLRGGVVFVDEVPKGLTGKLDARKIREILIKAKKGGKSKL
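Biochemical qHTS: compound (6-point titration) added to 10uM D-luciferin plus 10uM ATP in Tris acetate pH 7.5 buffer with Mg, Tween-20 and BSA, then purified enzyme at 10nM; light output imaged.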
hNpr1 antagonist = blocks ANP-stimulated signaling of human Npr1 receptor | P16066 | HEK293 hNpr1 GloSensor cGMP, ANP-stimulated luminescence | Potency, µM (titrated, usually from 46.3 µM), without a hit: top-dose activity change, negative = inhibition, most hits filed as inhibitors | actives 1.6% (n = 76,000); calls by dose curve; note: nearly all actives have a fitted effect of over 60% in size
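Compound pre-incubated 30 min at room temperature on GloSensor-loaded HEK293 cells stably carrying hNpr1 and the pGS-40F cGMP biosensor. Stimulation uses hNppA at 0.1 nM final; luminescence is taken at baseline and 20 min post-agonist.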
SNCA viab count = counter-screen for SNCA expression inhibitors: cell viability; actives 0.12% (n = 150,000); AID 1671193; Potency, µM (top dose mostly 57.1 µM), for the others: at the top dose activity change, negative = cytotoxicity, actives largely listed as cytotoxic; HEK-293-SNCA-luc viability, GF-AFC fluorescence, 24 h;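 note: 0% = DMSO-treated cells and -100% = medium-only wells without cells; nearly all actives have a fitted effect of over 30% in size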
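HEK-293-SNCA-luc cells (1500/well) plated 24 h, then exposed 24 h to a dilution series; GF-AFC added 30 min at 37C, fluorescence 405/540 nm; normalised to medium-only and DMSO wells, Hill fit.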
SNCA expr inhib = inhibitors of alpha-synuclein (SNCA) gene expression; actives 0.17% (n = 140,000); HEK-293 SNCA-luciferase knock-in, luminescence, 24 h; AID 1671194; Potency, µM (doses to about 57.2 µM), without a hit: top-dose activity change, negative = inhibition, actives largely listed as inhibitors;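 note: plate controls were DMSO cells for no effect and cell-free wells for full effect; nearly all actives have a fitted effect of over 45% in size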
HEK293 tox = kills HEK 293 cells. AID 1345083. actives 6.6% (n = 94,000). Potency, µM (highest dose often 115 µM), inactives show at the top dose activity change, negative = cytotoxicity, actives largely listed as inhibitors. HEK 293 viability, ATP luminescence (CellTiter-Glo), 48-72 h; note: nearly all actives have a fitted effect of over 60% in size
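HEK 293 seeded at 250 cells/well receive compound via pintool. After 48 or 72 hr at 37 degree Celsius, 5% CO2 and 95% humidity, CellTiter-Glo is dispensed and luminescence read following 10 min at room temperature.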
Numbers without * were called inactive; [ ] = dose if it differs, or a comment. Compounds with a hit are over-represented: about 7.2% of the library has one in this group of screens. Unless noted, calls come from the whole dose curve; as a rule, active = well fitted curve in the direction sought with a large enough effect; inconclusive = small, poorly fitted or top-dose-only effect, or another doubt; inactive = no such curve, though single readings can be large; an effect the other way counts as inactive or inconclusive. Unless noted, % is set by controls: 0 for no effect and ±100 for the full control effect; potency is the fitted concentration of half-maximal effect.

O=C(N[C@H]1CO[C@H]2[C@@H]1OC[C@@H]2Nc1nccc(-c2cccs2)n1)c1ccccc1 was read as NIH3T3 tox inconclusive, Luciferase inh inactive, hNpr1 antagonist inconclusive, SNCA viab count inconclusive, SNCA expr inhib 16%[87.6 µM] and HEK293 tox 79µM*.
COc1cccc(CN2CCOC3(CCN([S+](=O)([O-])c4c(C)noc4C)CC3)C2=O)c1 was read as NIH3T3 tox 20µM*, Luciferase inh inactive, hNpr1 antagonist -4%, SNCA viab count 4%, SNCA expr inhib -27% and HEK293 tox -26%.
`CCCNc1cc(N2CCC(CCC(=O)N3CCN(c4ccc(F)cc4)CC3)CC2)ncn1` gave NIH3T3 tox 20µM*, Luciferase inh inconclusive, hNpr1 antagonist 11µM*, SNCA viab count -28%, SNCA expr inhib inconclusive and HEK293 tox inconclusive.
Screening O=C(Nc1ccc2n(c1=O)C[C@H]1C[C@@H]2CN(C(=O)Nc2ccc(F)cc2)C1)c1ccccc1 returned NIH3T3 tox 22µM*, Luciferase inh inactive, hNpr1 antagonist 1%, SNCA viab count -6%, SNCA expr inhib -2% and HEK293 tox -6%.
`N[C@@H]1CCN(C(=O)c2ccccc2OC(F)(F)C(F)F)C[C@H]1O` gave NIH3T3 tox -3%, Luciferase inh inactive, hNpr1 antagonist -2%, SNCA viab count 1%, SNCA expr inhib -3% and HEK293 tox -30%.
For C=C1C(=O)O[C@@H]2C/C(C)=C\C(=O)/C=C(\C)[C@@H](OC(=O)/C(C)=C\C)[C@H](O)[C@@H]12 the results were SNCA viab count 15µM*.
Screening C=C1CC[C@@]2(OC1)O[C@H]1CC3C4CC=C5C[C@@H](O[C@@H]6O[C@@H](C)[C@H](O)[C@@H](O)[C@H]6O)C[C@@H](O[C@@H]6O[C@H](C)[C@H](O)[C@H](O)[C@H]6O[C@@H]6O[C@@H](C)[C@H](O)[C@@H](O)[C@H]6O)[C@]5(C)C4CC[C@]3(C)[C@H]1[C@@H]2C (some centres not stated) returned SNCA viab count -8%[12.5 µM].
O=C(NCCc1ccccc1F)C1CCc2nnc(-c3ccc(F)cc3)n21 (configuration not stated) was read as NIH3T3 tox -19%, SNCA viab count 2%, SNCA expr inhib -7% and HEK293 tox -2%.
Screening c1ccc(CN2CCNc3cnc(Nc4ccc(N5CCOCC5)cc4)cc3C2)cc1 returned NIH3T3 tox 40µM*, Luciferase inh inconclusive, hNpr1 antagonist inconclusive, SNCA viab count inconclusive, SNCA expr inhib inconclusive and HEK293 tox 71µM*.
O=C(c1ccccc1)N1CCC2(CC1)SCC(=O)N2c1ccccc1 was read as NIH3T3 tox -1%, Luciferase inh inactive, hNpr1 antagonist 0%, SNCA viab count 11%, SNCA expr inhib -23% and HEK293 tox -7%.
For CC(C)(C)c1ccnc(N[C@H]2CO[C@H]3[C@@H]2OC[C@@H]3NC(=O)NCc2ccccc2)n1 the results were NIH3T3 tox inconclusive, Luciferase inh inactive, hNpr1 antagonist -23%[70.6 µM], SNCA viab count inconclusive, SNCA expr inhib 11%[87.6 µM] and HEK293 tox 89µM*.
`CCCCn1c(=O)c(C(=O)NCc2ccc(C(F)(F)F)cc2)nc2cccnc21` gave NIH3T3 tox inconclusive, SNCA viab count 1%, SNCA expr inhib -1% and HEK293 tox inconclusive.
For O=C(c1ccc2ccccc2n1)N1CCC(c2n[nH]c(=O)n2-c2ccccc2)CC1 the results were NIH3T3 tox 45µM*, Luciferase inh inactive, hNpr1 antagonist 0%, SNCA viab count 1%, SNCA expr inhib 13% and HEK293 tox 4%.
`O=C(NC1CC1)c1ccccc1OC1CN(Cc2cccc(C(F)(F)F)c2)C1` gave NIH3T3 tox inconclusive, Luciferase inh inactive, hNpr1 antagonist -24%, SNCA viab count -14%, SNCA expr inhib inconclusive and HEK293 tox 32µM*.
For CCOc1ccccc1CN1CCC2(CCN(C(=O)COC)CC2)Oc2ccccc21 the results were NIH3T3 tox inconclusive, Luciferase inh inactive, hNpr1 antagonist 29%, SNCA viab count -17%, SNCA expr inhib -27% and HEK293 tox inconclusive.
O=C1c2c(nc(COc3ccc(F)cc3F)n2Cc2ccccc2)NCCN1CC1CC1 was read as NIH3T3 tox inconclusive, Luciferase inh inactive, hNpr1 antagonist -8%[70.6 µM], SNCA viab count -15%[87.6 µM], SNCA expr inhib inconclusive and HEK293 tox inconclusive.
Screening Cc1nc(-c2ccc(Cl)cc2)n(Cc2cccc(C(F)(F)F)c2)c(=O)c1CCO returned NIH3T3 tox inconclusive, Luciferase inh inactive, hNpr1 antagonist -7%, SNCA viab count inconclusive, SNCA expr inhib -2% and HEK293 tox inconclusive.
Screening CN(C)CCNC(=O)c1nc2nc(-c3ccccc3)c(-c3ccc(Cl)cc3)cc2n1C returned NIH3T3 tox 25µM*, Luciferase inh inactive, hNpr1 antagonist -4%[70.6 µM], SNCA viab count inconclusive, SNCA expr inhib inconclusive and HEK293 tox 40µM*.
For COc1ccc(CC2CCOC3(CCN(C(=O)CC(C)C)CC3)C2)cc1 (configuration not stated) the results were NIH3T3 tox inconclusive, Luciferase inh inactive, hNpr1 antagonist inconclusive, SNCA viab count -5%, SNCA expr inhib -4% and HEK293 tox inconclusive.
Screening O=S(=O)(c1ccccc1Cl)N1CCCC(CO)(Cc2cccc(Cl)c2)C1 (configuration not stated) returned NIH3T3 tox inconclusive, Luciferase inh inactive, hNpr1 antagonist -27%, SNCA viab count 3%, SNCA expr inhib 7% and HEK293 tox 25µM*.
`O=C(c1cccc(Cl)c1)N1CCC2(CC1)Cc1ccccc1NC2=O` gave NIH3T3 tox inconclusive, Luciferase inh inactive, hNpr1 antagonist 22%, SNCA viab count -12%, SNCA expr inhib -4% and HEK293 tox inconclusive.
For C[S+](=O)([O-])N1CCC(Cn2ccc3c(N4CCOCC4)nc(-c4ccccc4F)cc32)CC1 the results were NIH3T3 tox -33%, Luciferase inh inactive, hNpr1 antagonist -7%, SNCA viab count 10%, SNCA expr inhib -7% and HEK293 tox inconclusive.
For Cc1noc(C)c1-c1cc(-c2ccccc2O)cn2cncc12 the results were NIH3T3 tox 25µM*, Luciferase inh inactive, hNpr1 antagonist -20%[70.6 µM], SNCA viab count 2%[87.6 µM], SNCA expr inhib -12%[87.6 µM] and HEK293 tox 50µM*.
For O=C(Nc1ccccc1)O[C@@H]1CO[C@H]2[C@@H]1OC[C@@H]2n1nnnc1SC1CCCC1 the results were NIH3T3 tox -25%[174 µM], Luciferase inh inactive, hNpr1 antagonist inconclusive, SNCA viab count 0%[87.6 µM], SNCA expr inhib -8%[87.6 µM] and HEK293 tox inconclusive.
For N#Cc1cccc(S(=O)(=O)N2CC(C(=O)NC3CCCCC3)C3(CCOCC3)C2)c1 (configuration not stated) the results were NIH3T3 tox -13%, Luciferase inh inactive, hNpr1 antagonist -4%, SNCA viab count inconclusive, SNCA expr inhib -15% and HEK293 tox 1%.

Bioassay records (PubChem)
